# In PubChem BioAssay (Tox21):
# Calls of active or inactive are those of the source. Calls come from the whole dose curve.
# Target: Estrogen receptor (Homo sapiens) (UniProt P03372)
# Test: qHTS assay to identify small molecule agonists of the estrogen receptor alpha (ER-alpha) signaling pathway in the presence of an antagonist (AID 1259383); note: top concentration of the series differs between compounds; nearly all actives have a fitted effect of over 15% in size
# Details: VM7Luc4E2 cells, ERE-luciferase, +ICI-182,780, 22 h; series mostly up to 92.4 µM; activation: at the top concentration
# From the text: National Center for Advancing Translational Sciences [NCATS] NIH Chemical Genomics Center [NCGC] U.S. Environmental Protection Agency [EPA] National Institutes of Environmental Health Sciences [NIEHS] National Toxicology Program [NTP] Assay overview: Estrogen receptor (ER), a member of nuclear hormone receptor plays an important role in development, metabolic homeostasis and reproduction. Two subtypes of ER, ER-alpha and ER-beta, have similar expression patterns with some uniqueness in both types. Endocrine disrupting chemicals (EDCs) and their interactions with steroid hormone receptors like ER causes disruption of normal endocrine function. Therefore, it is important to understand the effect of environmental chemicals in ER signaling pathway. For identifying ER agonists, VM7Luc4E2 cell line has been used in the current assay. VM7Luc4E2 cell line (provided by Denison MS, University of California) endogenously expresses full-length ER-alpha and is stably transfected with a plasmid containing four estrogen responsive elements (ERE) upstream of a luciferase reporter gene. This current screening for measuring luciferase reporter gene activity using VM7Luc4E2 cells against Tox21 10K library collection is a confirmation study on agonist mode screening in presence of ER-antagonist (ICI-182,780) at 10.0nM final concentration.
# Assay Protocol Summary: VM7Luc4E2 cells were cultured in phenol red free assay medium containing 10% charcoal stripped FBS for 5 days prior to the assay. The cells were dispensed at 4,000 cells in 4uL of assay medium per well into white wall/solid-bottom 1536-well plates (Corning Life Sciences, Corning, NY) using a Multidrop Combi (Thermo Fisher Scientific Inc., Waltham, MA) dispenser. After the assay plates were incubated at 37C and 5% CO2 for 24hr, 1uL of 10.0nM (final concentration) ICI-182,780 or assay buffer was added using two separate tips of Flying Reagent Dispenser (FRD, Aurora Discovery, San Diego, CA). Then 23nL of compounds dissolved in DMSO at 15 concentrations and positive controls or DMSO only was transferred to the assay plates by a Pintool station (Wako, San Diego, CA). The assay plates were incubated at 37C and 5% CO2 for 22hr. For luciferase read, 4uL/well ONE-Glo reagent (Promega Corporation, Madison, WI) was added to each well using FRD and after 30min incubation at room temperature, luminescence signal was measured on ViewLux plate reader (PerkinElmer, Shelton, CT).
# % is set by controls: 0 for no effect and ±100 for the full control effect.
# Chain of Estrogen receptor (Homo sapiens) (P03372 whole entry, looked up): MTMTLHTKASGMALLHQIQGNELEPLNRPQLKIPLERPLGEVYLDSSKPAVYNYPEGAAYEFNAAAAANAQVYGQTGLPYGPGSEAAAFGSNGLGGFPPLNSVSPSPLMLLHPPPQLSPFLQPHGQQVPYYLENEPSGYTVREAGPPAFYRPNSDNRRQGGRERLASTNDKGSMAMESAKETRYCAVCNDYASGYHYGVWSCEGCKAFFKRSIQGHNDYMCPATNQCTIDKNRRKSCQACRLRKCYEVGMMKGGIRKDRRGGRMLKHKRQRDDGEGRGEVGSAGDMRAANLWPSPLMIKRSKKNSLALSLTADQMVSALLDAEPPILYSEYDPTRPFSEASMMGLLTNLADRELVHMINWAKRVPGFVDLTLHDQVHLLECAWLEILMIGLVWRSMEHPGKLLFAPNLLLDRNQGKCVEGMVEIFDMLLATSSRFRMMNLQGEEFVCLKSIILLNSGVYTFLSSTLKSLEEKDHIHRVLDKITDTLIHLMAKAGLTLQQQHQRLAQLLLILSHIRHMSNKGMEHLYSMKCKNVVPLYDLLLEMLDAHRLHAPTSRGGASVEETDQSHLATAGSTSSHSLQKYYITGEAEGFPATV
row,SMILES,activation
1,N#CC(CCc1ccc(Cl)cc1)(Cn1cncn1)c1ccccc1 (stereo not given),-10.8% (inactive)
2,BrCCCCCCBr,1.67% (inactive)
3,CCc1cc2c(s1)-n1c(C)nnc1CN=C2c1ccccc1Cl,-1.24% [at 42.5 µM] (inactive)
4,O=C1OC(c2ccc(O)c(S(=O)(=O)O)c2)(c2ccc(O)c(S(=O)(=O)O)c2)c2c(Br)c(Br)c(Br)c(Br)c21,0.506% [at 42.5 µM] (inactive)
5,Cc1ncsc1CCCl,0.285% [at 42.5 µM] (inactive)
6,O=C1CN=C(c2ccccc2)c2cc([N+](=O)[O-])ccc2N1,0.888% [at 42.5 µM] (inactive)
7,CCC(=O)C(CCN(C)C)(c1ccccc1)c1ccccc1,-0.976% [at 42.5 µM] (inactive)
8,Cc1ncc2n1-c1ccc(Cl)cc1C(c1ccccc1F)=NC2,-1.43% [at 42.5 µM] (inactive)
9,Fc1cc(Br)ccc1CBr,0.377% [at 42.5 µM] (inactive)
10,CCC(Cl)[N+](=O)[O-] (stereo not given),0.301% (inactive)
11,CCCSP(=S)(OCC)Oc1ccc(Cl)cc1Cl (stereo not given),-0.402% (inactive)
12,CCOP(=S)(OCC)Oc1ncn(-c2ccccc2)n1,5.61% (inactive)
13,N#CCNCC#N,-0.791% (inactive)
14,CCCCOP(=O)(O)OCCCC,-1.16% (inactive)
15,CCN(CC)C(C)C(=O)c1ccccc1 (stereo not given),0.99% [at 42.5 µM] (inactive)
16,COP(N)(=S)Oc1ccccc1C(=O)OC(C)C (stereo not given),-0.916% (inactive)
17,Cc1cccc(C#N)c1,-1.5% (inactive)
18,Cc1cc(C)c(C(=O)P(=O)(C(=O)c2c(C)cc(C)cc2C)c2ccccc2)c(C)c1,-2.59% (inactive)
19,Nc1c(Br)cc([N+](=O)[O-])cc1[N+](=O)[O-],-2.37% (inactive)
20,CC1(C)C(=O)NC(=O)NC1=O,-0.0359% (inactive)

row,SMILES,activation
1,ClC(Cl)Br,-0.241% (inactive)
2,COP(=S)(OC)Oc1c(Cl)cc(C)cc1Cl,-0.396% (inactive)
3,CC1CCCCC1NC(=O)Nc1ccccc1 (stereo not given),6.81% (inactive)
4,CN1CCC(N(Cc2ccccc2)c2ccccc2)CC1,-0.98% [at 42.5 µM] (inactive)
5,O=C(Nc1ccccc1)c1ccccc1I,7.25% (inactive)
6,Cc1cc(C)nc(Nc2ccccc2)n1,9.3% (inactive)
7,O=C1CN2CCOC2(c2ccccc2Cl)c2cc(Cl)ccc2N1 (stereo not given),-0.453% [at 42.5 µM] (inactive)
8,CC1=C(C(=O)O)N2C(=O)[C@@H](N)[C@H]2SC1,0.456% [at 19 µM] (inactive)
9,CCC1(c2ccccc2)C(=O)NC(=O)NC1=O,0.0113% (inactive)
10,COP(=S)(OC)Oc1ccc(S(N)(=O)=O)cc1,-0.475% [at 42.5 µM] (inactive)
11,CCCCN(CCCCO)N=O,0.147% (inactive)
12,Nc1ccccc1Cl,-0.222% (inactive)
13,COc1cc(OC)nc(NC(=O)NS(=O)(=O)c2ncccc2OCC(F)(F)F)n1,-1.36% (inactive)
14,O=CNC(N1CCN(C(NC=O)C(Cl)(Cl)Cl)CC1)C(Cl)(Cl)Cl (stereo not given),-2.52% (inactive)
15,[Cl][Sn]([Cl])([Cl])[Cl],-0.0045% (inactive)
16,CCCCc1c(C)nc(NCC)[nH]c1=O,2.68% (inactive)
17,O=[N+]([O-])c1ccc2c3c(cccc13)CC2,0.0154% (inactive)
18,CCOC(=O)C1(c2ccccc2)CCN(CCc2ccc(N)cc2)CC1,-1.8% [at 42.5 µM] (inactive)
19,O=C1c2ccccc2C(=O)c2ccccc21,5.54% [at 19 µM] (inactive)
20,ClCC(Cl)(Cl)Cl,0.143% (inactive)
